Results taken from the OligoGym collection.

The sequences below were run against WDR33 (assay: pooled miR-30 sensor sort-seq; sequence = guide strand). Details: shRNA.
Note: reference of the scale not given here.

Row | Sequence | sensor-assay potency score (higher = more potent)
1 | TAGATTATATCGATCTCGCATT | -0.783
2 | TAGTATATTGTAATGTAGCCAT | -0.402
3 | TTCAATTTTAAGTTGCTCCAGA | 0.632
4 | TAGTATGGTCATTTGAGCCTGA | 0.248
5 | TTAGATTATATCGATCTCGCAT | 0.262
6 | TTTACTTCCTGAAACAACTAAC | -1.04
7 | TAAACTGTCCCTGTGGACCTGG | -0.115
8 | TTGTAGTCTATGGTTTTTCGGT | -0.753

What follows are sequences tested against WDR34 in the same assay as above. Details: shRNA.

Row | Sequence | sensor-assay potency score (higher = more potent)
9 | TTGAACTCCAGACAGTAGACAG | -1.12
10 | ATCTGCTGCTGCTCGGTCCAGT | -0.627
11 | ATACAGACAAGACACCATCTGC | -0.609
12 | TTCTTGAGCTTGGTGCTCCGTG | -0.384
13 | AATTCTTGTTCAGCTCTCGGAT | -0.793
14 | TGCTTGATCAAAACTGTGGGTT | -0.0783
15 | TTTGCTTGATCAAAACTGTGGG | 0.652
16 | TTGAGGGAGAGCTGCAGCGAAG | -1.68
17 | TTTCTGGAGATCAAACAGCTGC | -0.424
18 | ATACTTGAGGGAGAGCTGCAGC | -0.787
19 | TTAAGCGTGCTCCAGTCCCCAT | -1.36
20 | TTGCTTGATCAAAACTGTGGGT | -0.138

What follows are sequences tested against WDR38 in the same assay as above. Details: shRNA.

Row | Sequence | sensor-assay potency score (higher = more potent)
21 | TGAGCCTGTGAGCAGCATCTGG | -1.58
22 | TTTCCTGTGTTGCAGTCCCAGA | -1.04
23 | TTTCACTCTCCGCACGGCCAGC | -1.51
24 | TTGGTGACCCTTCAGGACCCGC | -1.34
25 | TAGTCTGATCGGCAGCTCCAGA | -1.14
26 | TGACCGTCTCCACACTCCGTTG | -1.74
27 | TTTGACGTCTAGTCTGATCGGC | 1.06
28 | ATATTTGACGTCTAGTCTGATC | -0.981
29 | TTCAGTTGGATAAGCAGGCTGC | -0.0722
30 | TTCTGAGCCTGTGAGCAGCATC | -1.23
31 | TTGACCATGCGGGAATAGCCGG | -1.06
32 | TTGACGTCTAGTCTGATCGGCA | -0.321

Each sequence was assayed against WDR59 in the same assay as above. Details: shRNA.

Row | Sequence | sensor-assay potency score (higher = more potent)
33 | TTCAGCTCGCTTCTCTCTCAGA | -0.891
34 | TAACACTGTAACACTGGCCCTG | 0.0657
35 | TTGCAGATGGCACACTGCGTGC | -1.5
36 | TTGATCTGTCGATTGCCAGAGT | -0.462
37 | TTACTTTTCCATCGTCTTGATT | -0.978
38 | TACTAGAATTTTATTAGCCAAG | -1.53
39 | TTCACCAGCATCTTGACACGAT | 0.208
40 | TTAGCTTTCATGGTGGATGTGA | 0.497
